Data as given in PubChem BioAssay (Tox21).
Where “and” joins values, the source holds several entries; their conditions need not be identical. Equal entries are not always repeated. Some compounds were tested as several samples or in several runs, with calls that do not always agree. Calls of active or inactive are those of the source. Entries that show only a call come without a potency. Calls come from the whole dose curve.

assay: G protein-coupled receptor (GPCR) small molecule agonists, calcium flux assay: HEK293 wild type cell line counter screen (AID 1920065); conditions: HEK293 WT calcium flux, fluorescence, agonist mode; series mostly up to 57.6 µM
Text: U.S. Tox21 Program National Center for Advancing Translational Sciences [NCATS] Division of Preclinical Innovation [DPI] U.S. Environmental Protection Agency [EPA] National Institutes of Environmental Health Sciences [NIEHS] National Toxicology Program [NTP] U.S. Food and Drug Administration [FDA] Assay overview: The increased intracellular calcium release that occurred upon G protein-coupled receptor (GPCR) activation led to the frequent use of calcium flux assays to detect GPCR activation. For the purpose of studying and screening compounds that may activate GPCR, receptor-overexpressing models were typically generated using Hek293 wild-type (WT) cells. In order to eliminate the compounds that may have induced calcium release for non-specific activation, a counter-assay utilizing calcium flux on Hek293 WT cells was performed. The data were formulated in order to serve as a control for any calcium flux detection utilizing Hek293 cells with either GPCR overexpression or gene modification. The procurement of Hek293 WT cells from ATCC. Fluorescence intensity can be utilized to determine the activation of the compound in a calcium flux assay. As a counter control, this cell line was utilized to screen the Tox21 10K compound library.
Assay Protocol Summary: Hek293 cells were dispensed at 1500cells/4uL/well in 1536-well black wall/clear bottom plates using a multidrop dispenser. After the assay plates were incubated at a 37 C/5% CO2 incubator for 18 hours, 4 uL of Calcium Dye Solution was added to each well. The plates were incubated at 37 C for 1 hour. For agonist mode, 23 nL of compounds dissolved in DMSO, positive control (ATP) or DMSO only was transferred to the assay plate by a pin tool station. The fluorescence intensity in the plates was measured using FDSS 7000EX kinetic plate reader with a filter set of Ex/Em=480/540 for 3 min at 1 sec intervals. Each test compound was measured at 15 concentrations and in triplicates.
Potency is the fitted concentration of half-maximal effect.

| Compound | Potency |
| --- | --- |
| C=CCSSCC=C | inactive |
| c1ccc(CN2CCNCC2)cc1 | inactive |
| O=C(O)C1C2CCC(O2)C1C(=O)O (stereo not given) | inactive |
| CCCC[n+]1ccc(C)cc1 | inactive and 39 µM (active) |
| CCCCN(CC)c1c([N+](=O)[O-])cc(C(F)(F)F)cc1[N+](=O)[O-] | inactive |
| CCN(CC)C(=O)SCc1ccc(Cl)cc1 | inactive |
| [O]=[Cr](=[O])([OH])[O][Cr](=[O])(=[O])[OH] | inactive |
| [O-][Cl+2]([O-])O | inactive |
| Nc1cccnc1 | inactive |
| C[C@]12CC[C@H]3[C@@H](CC[C@@]45O[C@@H]4C(O)=C(C#N)C[C@]35C)[C@@H]1CC[C@@H]2O | inactive |
| [N-]=[N+]=CC(=O)OC[C@H](N)C(=O)O | inactive |
| ClCCOCOCCCl | inactive |
| [Cd+2].[Cl-].[Cl-] | inactive |
| Nc1ccc(N=Nc2ccc(-c3ccc(N=Nc4c(S(=O)(=O)O)cc5cc(S(=O)(=O)O)c(N=Nc6ccccc6)c(O)c5c4N)cc3)cc2)c(N)c1 | inactive |
| CN(C)c1nc(=O)n(C2CCCCC2)c(=O)n1C | inactive |
| N#CCNCC#N | inactive |
| [N-]=[N+]=[N-] | inactive |
| NC(=O)OCCCc1ccccc1 | inactive |
| CCCCCCCCCC(CC)c1ccc(S(=O)(=O)O)cc1 (stereo not given) | inactive |
| C=CC(=O)OCCCCCC(C)C | inactive |

| Compound | Potency |
| --- | --- |
| CC(C)OC(=O)Nc1cccc(Cl)c1 | inactive |
| CCC[N+]1(C)CCCCC1 | inactive |
| C=CCOCC1CO1 (stereo not given) | inactive |
| S=C=S | inactive |
| Oc1c(Cl)c(Cl)c(Cl)c(Cl)c1Cl | inactive |
| CC(C)(C)C(O)(CCc1ccc(Cl)cc1)Cn1cncn1 (stereo not given) | inactive |
| Cc1cc(Cl)ccc1N | inactive |
| OCCCl | inactive |
| C=C(C)[C@H]1Cc2c(ccc3c2O[C@@H]2COc4cc(OC)c(OC)cc4[C@@H]2C3=O)O1 | inactive |
| CC(=O)C1CCOC1=O (stereo not given) | inactive |
| C=C(C)CCl | inactive |
| CNC(=O)O/N=C/C(C)(C)S(C)(=O)=O | inactive |
| CC(C)(C)OOC(=O)c1ccccc1 | inactive |
| NC(=O)c1cc([N+](=O)[O-])cc([N+](=O)[O-])c1 | inactive |
| CCCCCCCCCl | inactive |
| CCOC(=O)CP(=O)(OCC)OCC | inactive |
| COC(=O)c1sccc1S(=O)(=O)NC(=O)Nc1nc(C)nc(OC)n1 | inactive |
| COCC(=O)N(c1c(C)cccc1C)C(C)C(=O)OC (stereo not given) | inactive |
| CNC(=O)Oc1ccccc1C1OCCO1 | inactive |
| C[N+](C)(C)CC(=O)O | inactive |
